# Where “and” joins values, the source holds several entries; their conditions need not be identical. Equal values may be shown once. Inconclusive results are not listed. Where a call stands in place of a potency, no number is given. Calls of active or inactive are those of the source. Unless noted, calls come from the whole dose curve; as a rule, active = well fitted curve in the direction sought with a large enough effect; inconclusive = small, poorly fitted or top-dose-only effect, or another doubt; inactive = no such curve, though single readings can be large; an effect the other way counts as inactive or inconclusive.
# Key:
# [1] = Cellular Toxicity (caspase-3) HepG2 (AID 654);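 note: cells exposed to compound for 16 hours before reading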
# Outline: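 HepG2 cells (1500/well) were treated 16 h at 37 °C in complete medium, then caspase 3/7 activity was read by Caspase-Glo luminescence. Data were normalized to DMSO and 100 uM tamoxifen; AC50 came from Hill-equation fits of qHTS concentration-response.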
# [2] = Cellular Toxicity (caspase-3) Jurkat (AID 655); details: Jurkat caspase-3 activation, luminescence, DMSO = 0%, tamoxifen = 100%; at 92.2 µM (top of the series);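 note: cells exposed to compound for 16 h at 37 °C before reading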
# Outline: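 Jurkat cells (5000/well) in complete medium exposed 16 h at 37 C; caspase-3/7 activity read by Caspase-Glo luminescence after 20 min at room temperature. Normalized to DMSO and 100 uM tamoxifen; AC50 from Hill fits.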
# [3] = Cellular Toxicity (caspase-3) HUV-EC-C (AID 656); note: potency is the fitted concentration of half-maximal effect
# Outline: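 HUV-EC-C cells (1000/well) in complete medium, compound-treated 16 h at 37 °C; caspase-3/7 activity read by Caspase-Glo 3/7 luminescence. Normalized to DMSO (basal) and 100 uM tamoxifen (100%); AC50 from Hill-equation concentration-response fits.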
# [4] = Cellular Toxicity (caspase-3) SHSY5Y (AID 657)
# Outline: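 SH-SY5Y human neuroblastoma cells, 1500/well, exposed to compound for 16 hours at 37 °C in complete medium. Caspase-3/7 activity read by Caspase-Glo luminescence after 1 hr at room temperature, normalized to DMSO and 10 uM staurosporine; AC50 from Hill fit.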
# [5] = Cellular Toxicity (caspase-3) BJ (AID 658)
# Outline: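 Readout: Caspase-Glo 3/7 luminescence increase in BJ cells after 16 hr treatment at 37 °C. Staurosporine and tamoxifen served as positive controls; AC50 values came from Hill modelling of data normalized to DMSO and 10 uM staurosporine.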
# [6] = Cellular Toxicity (caspase-3) MRC-5 (AID 659)
# Outline: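 Concentration-dependent caspase 3/7 activation is measured in human normal lung fibroblasts (MRC-5) following 16-hour treatment. AC50 values come from standard Hill-equation modeling of luminescence normalized to DMSO and 10 uM staurosporine.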
# [7] = Cellular Toxicity (caspase-3) Mesangial (AID 660);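 note: cells exposed to compound for 16 h before the caspase read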
# Outline: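 Human renal glomerular mesangial cells, 1000/well, 5 h at 37 C before 16 h compound treatment. Caspase-Glo 3/7 luminescence after 20 min; normalized to DMSO and 100 uM tamoxifen, AC50 from Hill fit.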
# [8] = Cellular Toxicity (caspase-3) SK-N-SH (AID 661)
# Outline: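 Human SK-N-SH neuroblastoma cells, 1500/well, were exposed to compounds for 16 hours at 37 °C. Caspase-Glo 3/7 luminescence was normalized to DMSO (basal) and 10 uM staurosporine (100%), and AC50 came from a Hill fit.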
# [9] = Cellular Toxicity (caspase-3) H-4-II-E (AID 663);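 note: cells exposed to compound for 16 hr before readout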
# Outline: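 Apoptosis induction is scored as increased luminescence from caspase 3/7 substrate cleavage in rat hepatoma H-4-II-E cells exposed to compound for 16 hr. Activity is scaled between DMSO and 100 uM tamoxifen.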
# [10] = Cellular Toxicity (caspase-3) Hek293 (AID 664);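 note: cells exposed to compound for 16 h at 37 °C before readout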
# Outline: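 HEK293 cells in complete medium treated 16 h at 37 °C, then Caspase-Glo 3/7 luminescence read after 20 min at room temperature. Normalized to DMSO and 100 uM tamoxifen; AC50 from Hill fit of concentration-response.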
# [11] = Cellular Toxicity (caspase-3) N2a (AID 665);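 note: compound exposure lasted 16 h at 37 °C before readout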
# Outline: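 Mouse N2a neuroblastoma cells, 1500 per well, treated 16 h at 37 °C in complete medium; caspase-3/7 activity by Caspase-Glo luminescence after 1 h. Normalized to DMSO and 10 uM staurosporine; AC50 from Hill fits.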
# [12] = Cellular Toxicity (caspase-3) NIH 3T3 (AID 666);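 note: caspase signal read after 16 h compound exposure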
# Outline: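 Mouse NIH 3T3 fibroblasts (1000/well) treated 16 h at 37 C; caspase-3/7 activity measured by Caspase-Glo 3/7 luminescence after 20 min. Normalized to DMSO and 100 uM tamoxifen; AC50 from Hill fits.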
# [13] = Cellular Toxicity (caspase-3) Renal Proximal Tubule (AID 667);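 note: cells exposed to compound for 16 hours at 37 °C before detection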
# Outline: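 Freshly isolated primary rat kidney proximal tubule cells, 1000/well, treated 16 hr at 37 °C, then Caspase-Glo 3/7 luminescence after 1 hr. Normalized to DMSO and 10 uM staurosporine; AC50 from Hill fit.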
# [14] = target: Cytochrome P450 3A4 (Homo sapiens) (UniProt P08684); test: qHTS Assay for Activators of Cytochrome P450 3A4 (AID 885); note: nearly all actives have a fitted effect of over 65% in size
# Sequence of Cytochrome P450 3A4 (Homo sapiens) (P08684 whole entry, looked up): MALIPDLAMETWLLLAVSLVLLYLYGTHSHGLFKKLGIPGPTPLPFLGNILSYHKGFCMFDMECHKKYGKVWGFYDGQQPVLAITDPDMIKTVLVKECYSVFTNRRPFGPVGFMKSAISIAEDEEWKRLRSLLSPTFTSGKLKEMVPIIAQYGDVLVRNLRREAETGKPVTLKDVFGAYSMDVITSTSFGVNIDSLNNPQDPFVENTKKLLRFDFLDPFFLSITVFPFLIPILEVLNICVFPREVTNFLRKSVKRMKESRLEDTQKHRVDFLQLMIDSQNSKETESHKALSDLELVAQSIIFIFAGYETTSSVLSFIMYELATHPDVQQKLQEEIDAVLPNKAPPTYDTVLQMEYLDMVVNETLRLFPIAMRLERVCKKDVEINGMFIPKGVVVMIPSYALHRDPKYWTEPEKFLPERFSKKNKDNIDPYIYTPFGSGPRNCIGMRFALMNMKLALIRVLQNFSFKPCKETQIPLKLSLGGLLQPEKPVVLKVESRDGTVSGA
# Outline: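 20nM CYP3A4 + 25uM Luciferin-PPXE (=KM), 200mM KPO4; cpd 10 min RT; NADPH regen, 60 min RT; stop w/ detection buffer, 20 min; luminescence. Normalized to 57 uM ketoconazole.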
# [15] = target: Cytochrome P450 3A4 (Homo sapiens) (UniProt P08684); test: qHTS Assay for Inhibitors and Substrates of Cytochrome P450 3A4 (AID 884); note: nearly all actives have a fitted effect of over 50% in size
# Outline: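 20 nM human CYP3A4 with 25 uM Luciferin-PPXE (at KM) in 200 mM KPO4, preincubated 10 min with compound; NADPH regeneration started a 60 min RT reaction. Luciferin detected by luminescence, normalized to 57 uM ketoconazole as full inhibition.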
# [16] = target: Guanine nucleotide-binding protein G(i) subunit alpha-1 (Homo sapiens) (UniProt P63096); test: qHTS Assay for Inhibitors of RGS12 GoLoco Motif Activity (Green Fluorophore) (AID 879);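 note: negative values mean loss of peptide binding seen as reduced polarization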
# Sequence of Guanine nucleotide-binding protein G(i) subunit alpha-1 (Homo sapiens) (P63096 whole entry, looked up): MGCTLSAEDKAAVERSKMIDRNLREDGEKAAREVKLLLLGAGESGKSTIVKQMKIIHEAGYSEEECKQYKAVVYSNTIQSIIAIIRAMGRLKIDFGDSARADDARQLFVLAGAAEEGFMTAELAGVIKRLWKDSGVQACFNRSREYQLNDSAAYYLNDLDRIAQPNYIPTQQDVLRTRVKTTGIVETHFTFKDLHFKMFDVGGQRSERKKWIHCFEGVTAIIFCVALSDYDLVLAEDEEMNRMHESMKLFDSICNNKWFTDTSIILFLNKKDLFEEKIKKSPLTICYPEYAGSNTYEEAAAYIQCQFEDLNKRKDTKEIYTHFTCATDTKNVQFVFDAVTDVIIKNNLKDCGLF
# Outline: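 Fluorescence polarization assay: 50 nM Gαi1 with 10 nM FITC-labeled RGS12 GoLoco peptide in 10 mM Tris pH 7.5, 150 mM NaCl, 0.1 mM GDP, 0.05% NP40, 10 min at room temperature with compound.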
# [17] = target: Cytochrome P450 2C9 (Homo sapiens) (UniProt P11712); test: qHTS Assay for Inhibitors and Substrates of Cytochrome P450 2C9 (AID 883); note: nearly all actives have a fitted effect of over 60% in size
# Sequence of Cytochrome P450 2C9 (Homo sapiens) (P11712 whole entry, looked up): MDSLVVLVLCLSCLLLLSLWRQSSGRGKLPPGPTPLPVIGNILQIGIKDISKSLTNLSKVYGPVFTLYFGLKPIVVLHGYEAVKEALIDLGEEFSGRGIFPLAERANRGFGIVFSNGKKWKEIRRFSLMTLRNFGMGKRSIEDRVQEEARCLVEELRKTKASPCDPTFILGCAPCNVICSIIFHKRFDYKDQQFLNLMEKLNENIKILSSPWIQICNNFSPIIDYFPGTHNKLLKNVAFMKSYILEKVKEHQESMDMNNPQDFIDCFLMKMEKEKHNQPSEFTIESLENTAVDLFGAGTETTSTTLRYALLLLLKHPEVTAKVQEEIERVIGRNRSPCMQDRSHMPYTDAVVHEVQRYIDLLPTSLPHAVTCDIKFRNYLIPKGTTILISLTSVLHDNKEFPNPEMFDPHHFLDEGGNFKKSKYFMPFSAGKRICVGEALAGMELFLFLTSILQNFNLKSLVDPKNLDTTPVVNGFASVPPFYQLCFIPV
# Outline: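 Luminescent read-out of deoxyluciferin hydroxylation, normalized to 57uM sulphaphenazole (AC100). Reaction: 10nM enzyme, 100uM Luciferin-H (equal to KM), 25mM KPO4, 10 min compound preincubation, then 60 min with NADPH regeneration, both at 37C.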
# [18] = target: Cytochrome P450 2D6 (Homo sapiens) (UniProt P10635); test: qHTS Assay for Inhibitors and Substrates of Cytochrome P450 2D6 (AID 891);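 note: luciferin methyl ether substrate demethylated by CYP2D6 with NADPH regeneration; nearly all actives have a fitted effect of over 60% in size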
# Sequence of Cytochrome P450 2D6 (Homo sapiens) (P10635 whole entry, looked up): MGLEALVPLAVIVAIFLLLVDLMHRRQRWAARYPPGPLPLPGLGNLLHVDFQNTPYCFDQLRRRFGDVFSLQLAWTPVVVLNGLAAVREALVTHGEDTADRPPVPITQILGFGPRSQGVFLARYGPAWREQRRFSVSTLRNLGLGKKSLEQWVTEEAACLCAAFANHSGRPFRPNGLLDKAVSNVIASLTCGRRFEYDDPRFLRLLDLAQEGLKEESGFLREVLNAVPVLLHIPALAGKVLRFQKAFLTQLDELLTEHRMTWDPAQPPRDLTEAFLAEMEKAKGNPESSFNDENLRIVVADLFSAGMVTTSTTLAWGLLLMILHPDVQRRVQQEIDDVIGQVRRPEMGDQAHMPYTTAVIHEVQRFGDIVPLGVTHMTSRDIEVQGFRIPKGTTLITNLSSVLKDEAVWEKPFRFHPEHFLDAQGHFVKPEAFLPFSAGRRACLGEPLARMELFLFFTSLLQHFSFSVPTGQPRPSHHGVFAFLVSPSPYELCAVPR
# Outline: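 Human CYP2D6 (5 nM) with 30 uM Luciferin-ME EGE (at Km) in 100 mM KPO4, compound preincubated 10 min, then NADPH regeneration system for 60 min at room temperature. Luciferin read by luminescence; normalized to 1.43 uM quinidine.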
# [19] = qHTS Assay for Identification of Small Molecule Antagonists for NFkB Signaling Pathway (AID 895; active = well fitted inhibition curve with a large enough effect in the signal ratio, with a control signal flat, not every such curve was filed as active; the % refers to the signal ratio; note: potency is the fitted concentration of half-maximal effect)
# Outline: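 Beta-lactamase reporter read-out (460 and 530 nm emission ratio, 405 nm excitation, 2 hrs substrate loading RT) after 5 hr stimulation with 10 pM TNF alpha in compound-treated NFkB-bla ME-180 cells in low-serum medium.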
# [20] = target: Cytochrome P450 2C19 (Homo sapiens) (UniProt P33261); test: qHTS Assay for Inhibitors and Substrates of Cytochrome P450 2C19 (AID 899); note: nearly all actives have a fitted effect of over 60% in size
# Sequence of Cytochrome P450 2C19 (Homo sapiens) (P33261 whole entry, looked up): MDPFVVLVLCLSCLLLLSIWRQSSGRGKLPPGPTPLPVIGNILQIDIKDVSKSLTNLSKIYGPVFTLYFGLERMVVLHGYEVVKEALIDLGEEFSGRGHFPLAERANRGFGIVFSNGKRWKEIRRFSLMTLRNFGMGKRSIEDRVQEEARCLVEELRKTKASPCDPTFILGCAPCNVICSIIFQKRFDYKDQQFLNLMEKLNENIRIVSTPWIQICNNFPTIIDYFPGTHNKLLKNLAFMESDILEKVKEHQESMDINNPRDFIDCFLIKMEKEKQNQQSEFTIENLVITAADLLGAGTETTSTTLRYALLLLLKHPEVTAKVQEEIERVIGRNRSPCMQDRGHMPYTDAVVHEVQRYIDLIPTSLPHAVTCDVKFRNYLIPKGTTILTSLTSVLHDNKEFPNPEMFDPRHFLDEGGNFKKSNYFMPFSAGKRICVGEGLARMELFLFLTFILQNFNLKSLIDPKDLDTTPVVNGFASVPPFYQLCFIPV
# Outline: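 Luminescence readout of luciferin formed from 10uM Luciferin-H EGE (KM level) by 5 nM CYP2C19 in 50mM KPO4. 60 min NADPH-driven reaction at 37C after 10 min compound preincubation; data scaled to 57uM ketoconazole inhibition.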
SMILES,outcome [1],caspase-3 activation [2],Potency [3],outcome [4],outcome [5],outcome [6],outcome [7],outcome [8],outcome [9],outcome [10],outcome [11],outcome [12],outcome [13],outcome [14],Potency [15],outcome [16],outcome [17],Potency [18],Potency [19],Potency [20]
CCOC(=O)CC(SP(=S)(OC)OC)C(=O)OCC (stereo not drawn),inactive,-0.413% (inactive),inactive,inactive,inactive,inactive,inactive,inactive,inactive,inactive,inactive,inactive,inactive,inactive,,,,,,
COP(=S)(OC)Oc1ccc(SC)c(C)c1,inactive,0.672% (inactive),inactive,inactive,inactive,inactive,inactive,inactive,inactive,inactive,inactive,inactive,inactive,,,,,,,
Nc1ccccc1C(=O)O,inactive,-0.541% (inactive),inactive,inactive,inactive,inactive,inactive,inactive,inactive,inactive,inactive,inactive,inactive,,inactive,,,,,
Oc1ccc(Cl)cc1,inactive,-0.847% (inactive),inactive,inactive,inactive,inactive,inactive,inactive,inactive,inactive,inactive,inactive,inactive,,inactive,,,,,
CC(C)NC(C)C,inactive,0.66% (inactive),inactive,inactive,inactive,inactive,inactive,inactive,inactive,inactive,inactive,inactive,inactive,,inactive,,,,,
O=C(O)CCCc1ccc(N(CCCl)CCCl)cc1,,96.5% (active),inactive,,inactive,inactive,inactive,,inactive,inactive,inactive,inactive,inactive,,inactive,inactive,inactive,inactive,8.91 µM (active),inactive
C[C@]12CCC(=O)C=C1CC[C@@H]1[C@@H]2CC[C@]2(C)C(=O)CC[C@@H]12,inactive,7.89% (inactive) and 0.322% (inactive),inactive,inactive,inactive,inactive,inactive,inactive,inactive,inactive,inactive,inactive,inactive,,inactive,inactive,,,,
CCCCC/C=C\C/C=C\C/C=C\C/C=C\CCCC(=O)NCC(=O)O,,,,,,,,,,,,,,,,inactive,,,,
CCC(C)(C)c1ccc(O)cc1,inactive,-1.04% (inactive),inactive,inactive,inactive,inactive,inactive,inactive,inactive,inactive,inactive,inactive,inactive,,inactive,,,,,
O=P1(N(CCCl)CCCl)NCCCO1 (stereo not drawn),inactive,-0.663% (inactive),inactive,inactive,inactive,inactive,inactive,inactive,inactive,inactive,inactive,inactive,inactive,,inactive,inactive,inactive,inactive,,inactive
COc1cc(OC)c(OC)cc1C=O,inactive,1.29% (inactive),inactive,inactive,inactive,inactive,inactive,inactive,inactive,inactive,inactive,inactive,inactive,,inactive,,,,,
NCCc1ccc(O)cc1,inactive,3.49% (inactive),inactive,inactive,inactive,inactive,inactive,inactive,inactive,inactive,inactive,,inactive,,inactive,inactive,,,,inactive
C[C@]1(O)CC[C@H]2[C@@H]3CCC4=CC(=O)CC[C@]4(C)[C@@]3(F)[C@@H](O)C[C@@]21C,inactive,-1.66% (inactive),inactive,inactive,inactive,inactive,inactive,inactive,inactive,inactive,inactive,inactive,inactive,,inactive,,,,,
C[C@]12CCC(=O)C=C1CC[C@@H]1[C@@H]2CC[C@@]2(C)[C@H]1CC[C@]2(C)O,inactive,22.4% (inactive),inactive,inactive,inactive,inactive,inactive,inactive,inactive,inactive,inactive,inactive,inactive,,inactive,,,,,
Clc1ccc(C(c2ccc(Cl)cc2)C(Cl)(Cl)Cl)cc1,inactive,7.14% (inactive),50.1 µM (active),inactive,inactive,inactive,inactive,inactive,inactive,,inactive,inactive,inactive,,inactive,,,,,
CCCC(C)(COC(N)=O)COC(N)=O,inactive,0.151% (inactive),inactive,inactive,inactive,inactive,inactive,inactive,inactive,inactive,inactive,inactive,inactive,,inactive,,,,,
COC(=O)C(c1ccccc1)C1CCCCN1 (stereo not drawn),inactive,0.101% (inactive),inactive,inactive,inactive,inactive,inactive,inactive,inactive,inactive,inactive,inactive,inactive,,inactive,,,,,
Nc1ccccc1,inactive,-1.64% (inactive),inactive,inactive,inactive,inactive,inactive,inactive,inactive,inactive,inactive,inactive,inactive,,inactive,,,,,
CC(C)c1cccc(C(C)C)c1O,inactive,0.709% (inactive),inactive,inactive,inactive,inactive,inactive,inactive,inactive,inactive,inactive,inactive,inactive,,,inactive,,,inactive,
CN1C[C@H](C(=O)N[C@]2(C)O[C@@]3(O)[C@@H]4CCCN4C(=O)[C@H](Cc4ccccc4)N3C2=O)C=C2c3cccc4[nH]cc(c34)C[C@H]21,inactive,,inactive,inactive,inactive,inactive,inactive,inactive,inactive,inactive,inactive,inactive,inactive,,,,,,,
O=c1[nH]oc2c1CCNC2,,,,,,,,,,,,,,,,inactive,inactive,,inactive,
O=C(CCCN1CCC2(CC1)C(=O)NCN2c1ccccc1)c1ccc(F)cc1,,,,,,,,,,,,,,,,inactive,,,inactive,
COc1cc(-c2ccc(=O)[nH]n2)ccc1OC(F)F,,,,,,,,,,,,,,,,,inactive,,,

# From PubChem BioAssay (NCATS)
